# DT40 TDP1 CPT: DT40-hTDP1 cell growth loss with CPT; chicken DT40 Tdp1-/-;hTDP1 cells + 20 nM CPT, ATP luminescence, 48 h; Potency, µM (top dose mostly 46.2 µM), without a hit: at the top dose activity change, negative = growth inhibition, actives largely listed as inhibitors; actives 12% (n = 420,000); AID 686979; further: potency means the concentration at half of the fitted maximal effect; nearly all actives have a fitted effect of over 55% in size
#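 Chicken DT40 Tdp1-/- cells complemented with human TDP1, 400 cells/well, exposed to compounds plus 20 nM camptothecin for at least 48 h at 37 C; viability read as ATP content by CellTiter-Glo luminescence.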
# HT1080 IDH1KD tx: toxicity to HT-1080 IDH1 knockdown cells (counter line) | actives 2% (n = 360,000) | Potency, µM (series often up to 46.1 µM), without a hit: at the top dose activity, negative = toxicity, hits mostly cytotoxic | HT-1080 IDH1 knockdown viability, ATP luminescence, 48 h;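 further: potency means the concentration at half of the fitted maximal effect; 0% = DMSO wells and -100% = cell-free medium wells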
#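 HT-1080-IDH1KD cells (IDH1 knocked down), 750/well in RPMI with 5% FBS, treated with compound 48 h at 37 degrees C. Viability by CellTiter-Glo luminescence, normalised to DMSO and no-cell wells; concentration-response curves classed.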
# DT40 TDP1 no CPT: qHTS for Inhibitors of human tyrosyl-DNA phosphodiesterase 1 (TDP1): qHTS in cells in absence of CPT | DT40 Tdp1-/- hTDP1 cells, no CPT, ATP luminescence, 48 h | Potency, µM (titrated, usually from 46.2 µM), inactives show at the top dose activity change, negative = growth inhibition, actives largely listed as inhibitors | actives 15% (n = 420,000) | AID 686978, 2013; further: potency means the concentration at half of the fitted maximal effect; nearly all actives have a fitted effect of over 55% in size
#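 Stably hTDP1-transfected Tdp1-null chicken DT40 cells were treated with library compounds minus camptothecin and grown for at least 48 hr at 37 °C, after which cellular ATP was quantified by luminescence.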
# HT1080-NT tox: kills 2HG-producing HT-1080-NT fibrosarcoma cells; HT-1080-NT fibrosarcoma viability, CellTiter-Glo ATP luminescence, 48 h; Potency, µM (series often up to 46.1 µM), without a hit: at the top dose activity, negative = less viability, usual class: cytotoxic; actives 1.6% (n = 360,000); AID 686970;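 further: NT is the 2HG producing partner of a matched IDH1 knockdown line; potency means the concentration at half of the fitted maximal effect; 0% = DMSO-treated cells and -100% = media-only wells without cells; nearly all actives have a fitted effect of over 55% in size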
#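 750 cells/well, RPMI + 5% FBS; 2 h settle, compound pin-transfer, 48 h at 37 degrees C. CellTiter-Glo 10 min RT, luminescence. Normalized to DMSO and media-only wells.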
# IL-1B inflam inh: inhibitors of inflammasome signaling (IL-1 beta secretion); actives 4.7% (n = 360,000); activity change, % at 57.5 µM; THP-1 LPS/ATP IL-1B secretion, AlphaLISA, 16 h; hits give low values; in the data active means activity change below about -50%; inconclusive means mostly about -30% to -49%
#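 THP-1 cells pretreated 1 hr with compounds (up to 57.5 uM final), then stimulated with LPS (250 ng/mL final) plus ATP (1.25 mM final); secreted IL-1B measured by AlphaLISA after 16 hr, decreased signal indicating inhibition.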
# uPA surface inh: blocks generation of uPA at the cell surface. actives 0.31% (n = 330,000). AID 540303. Potency, µM (doses to about 38.3 µM), inactives show at the highest dose activity change, negative = inhibition, most hits filed as inhibitors. cell surface uPA generation assay, qHTS; active means well fitted inhibition curve with a large enough effect; inconclusive means small, poorly fitted or top-dose-only effect; inactive means no such curve, though single readings can be large or run the other way; tested in mouse RAW 264.7 cells; further: potency means the concentration at half of the fitted maximal effect; nearly all actives have a fitted effect of over 55% in size
# An asterisk follows results filed as active; u = inconclusive; x = not tested or not shown; [ ] = remark or other dose. A selection: hits, their analogues and other compounds. The true share with any hit is near 19%. Unless noted, the call rests on the fitted dose curve; in most records, active means well fitted curve in the direction sought with a large enough effect; inconclusive means small, poorly fitted or top-dose-only effect, or another doubt; inactive means no such curve, though single readings can be large; an effect the other way counts as inactive or inconclusive. Unless noted, on the % scale 0 is the no-effect control and ±100 the full control effect.
SMILES,DT40 TDP1 CPT,HT1080 IDH1KD tx,DT40 TDP1 no CPT,HT1080-NT tox,IL-1B inflam inh,uPA surface inh
CCOc1ccc(-n2nc(CO)c(C(=O)NCCCc3ccccc3)n2)cc1,14.6µM*,x,23.1µM*,x,x,x
CC(C)(C)C(=O)N(Cc1ccc(Cl)cc1)c1cnccn1,u,-3.2%,11.6µM*,-0.5%,19.8,2.8%
CCC(=O)Nc1ccc2nc(C3CC3)n(Cc3ccc(C(C)(C)C)cc3)c(=O)c2c1,18.4µM*,-1.5%,14.6µM*,-4.7%,0.0,-5.6%
Cc1nnsc1C(=O)Oc1ccc(C(C)C)cc1,27.5%,x,7.7%,x,x,x
COC(=O)c1ccc(NC(=O)CC2C(=O)N(c3ccccc3)C(=O)N2Cc2cccs2)cc1 (stereo not given),16.4µM*,x,18.4µM*,x,x,x
CCOC1OC(=O)C(Cl)=C1Nc1ccccc1C (stereo not given),-31.1%,-0.5%,-26.6%,4.4%,-8.7,-5.2%
CCc1ccc(CNC(=O)c2ccc(CSc3nc4ccncc4n3Cc3ccccc3)cc2)cc1,16.4µM*,x,23.1µM*,x,x,x
CCN1CCSc2ccc(C(=O)NCc3cc(Br)ccc3OC)cc21,16.4µM*,-13.5%,u,-12.0%,-22.9,-1.7%
Cc1ccccc1CSc1nc2c([nH]c3ccccc32)c(=O)n1-c1ccccc1,-5.5%,x,-2.0%,x,x,x
Cc1ccc(S(=O)(=O)C=CS(=O)(=O)c2ccc(C)cc2)cc1,1.03µM*,u,0.731µM*,u,-16.9,x
COC(=O)c1sc2nc(CN3CCN(c4cccc(C(F)(F)F)c4)CC3)[nH]c(=O)c2c1C,-12.0%,8.4%,-20.0%,8.5%,51.9,-1.6%
CCCOC(=S)Nc1ccccc1,-5.4%,5.6%,-24.5%,1.7%,20.6,-0.7%
COc1ccc(-c2nc3ccccc3[nH]2)cc1,10.3µM*,11.2µM*,13µM*,10µM*,1.9,u
CCc1nc2c(OCc3ccc(F)c(F)c3)cccn2c1N(C)C(=O)CC(C)C,u,1.3%,u,10.5%,-13.6,x
NC1CONC1=O (stereo not given),-17.9%,x,u,x,x,x
COCCN1C[C@@H](CO)O[C@@H](n2cnc3c(NCc4ccco4)ncnc32)C1,-4.7%,19.0%,2.8%,u,-18.8,x
Cc1ccc(OCC(=O)Nc2cc(S(=O)(=O)N3CCOCC3)ccc2Cl)c([N+](=O)[O-])n1,-6.4%,2.1%,-5.3%,25.1%,0.7,1.4%
COc1ccc(-n2c(O)c(/C=N/NS(=O)(=O)c3cc(C)ccc3C)c3ccccc3c2=O)cc1OC,20.6µM*,-1.0%,16.4µM*,-13.9%,5.4,-5.4%
Cc1ccc([C@@H]2CC(=O)[C@@H]3CN(S(=O)(=O)c4ccc(C)cc4)[C@H](c4ccccc4)C[C@@H]3N2S(=O)(=O)c2ccc(Cl)cc2)cc1,-11.6%,-3.2%,-15.8%,0.2%,3.5,x
COc1cc(NC(=O)Cn2c(-c3ccccc3)cc(C(C)=O)c2C)cc(OC)c1,20.6µM*,x,16.4µM*,x,x,x
CC1=NN(c2cccc(C(=O)O)c2)C(=O)/C1=C\C=C/c1ccccc1,0.581µM*,u,1.3µM*,u,-102.6*,-15.7%
O=C(C1CCN(S(=O)(=O)c2cccs2)CC1)N1CCN(Cc2ccccc2)CC1,-27.4%,-8.1%,u,-13.0%,-18.8,4.1%
Cc1ccc2nc(/C=C/c3ccc(N(C)C)cc3)ccc2c1,12.6µM*,x,12.6µM*,x,x,x
O=C(NCC(c1ccc2c(c1)OCO2)N1CCOCC1)c1ccccc1 (stereo not given),-23.1%,x,u,x,x,x
CN1C(=O)CC(C(=O)Nc2ccccc2F)SC1=Nc1ccc2c(c1)OCO2 (stereo not given),16.8%,-0.3%,-15.0%,-15.2%,19.5,4.1%
SMILES,DT40 TDP1 CPT,HT1080 IDH1KD tx,DT40 TDP1 no CPT,HT1080-NT tox,IL-1B inflam inh,uPA surface inh
NS(=O)(=O)c1ccc(NC(=O)CN2CCCN(S(=O)(=O)c3ccc(F)cc3)CC2)cc1,-7.2%,-2.1%,-28.1%,-3.1%,0.0,-0.7%
CC1=C(C(=O)N2CCCCCC2)CC(CC(=O)NCCN2CCOCC2)C(=O)N1Cc1ccc(C(C)(C)C)cc1 (stereo not given),-25.2%,6.9%,u,-1.1%,-3.7,x
CC[n+]1c(/C=C(/C)SC)sc2ccccc21,4.61µM*,0.5%,5.17µM*,-0.6%,23.8,-1.9%
Cc1ccc(/C=N/N(C)S(=O)(=O)c2ccc(C)cc2)cc1,23.1µM*,-21.1%,20.6µM*,-12.2%,-4.3,-5.9%
COc1ccc(C(=O)CSc2nccn2C)c(OC)c1,4.8%,7.0%,8.7%,24.8%,-0.7,-12.9%
CCOC(=O)c1ccc2ncc(C(=O)OCC)c(NCc3ccco3)c2c1,14.6µM*,u,23.1µM*,u,-3.6,-10.6%
CCC1=Nc2cc(C(=O)NCCCOC)ccc2Sc2ccccc21,1.46µM*,1.03µM*,1.16µM*,0.651µM*,55.5,-10.2%

# Compound activity as filed in PubChem BioAssay.
